# In ChEMBL document CHEMBL4513216, “Probing the Open Global Health Chemical Diversity Library for Multistage-Active Starting Points for Next-Generation Antimalarials” (ACS Infect Dis, 2020):
# Screen size: about 69,000 compounds; about 8,600 (12%) showed an effect of 50% or more. Shown is part of a subset that was picked to be rich in strong results.
# Tested on: Plasmodium berghei
# Assay: Screen against P. berghei liver stage (PbLuc), transformed with Luciferase, at 10uM
# Type: functional, HepG2
# Conditions: tested at 10 uM
row,SMILES,INHIBITION [%]
1,Cn1cc(C(=O)N2CC[C@@H]3[C@@H]2CCN3Cc2ccccc2)cn1,5.44
2,CN(C)c1cc(CNC(=O)c2cccnc2O)ccn1,9.64
3,CCn1c(C)nnc1SCCNc1cc(COC)ncn1,8.51
4,CN(Cc1cnn(C)c1)C(=O)c1cc(C(F)(F)F)n(C)n1,36.6
5,Cn1cc(-c2c(C#N)c(N)nc3c2CCc2[nH]ccc2-3)cc1C#N,50
6,COc1ccc2[nH]cc(C(=O)CNc3nccs3)c2c1,12.8
7,O=C(CN1CCC(c2ccccc2)C1)NC(=O)NCC(F)(F)F (stereo unspecified),36.65
8,CN1CCN(C(=O)c2nnc3ccc(Cl)cc3n2)CC1,1.04
9,O=C1CCCC2=Nc3nonc3NC(c3cccc(F)c3F)C12 (stereo unspecified),4.66
10,O=C(NCCn1ccnc1)C1COCC(=O)N1Cc1ccccc1 (stereo unspecified),66.1
11,c1ccc(Oc2ccc(OC34CCCN(CC3)C4)cc2)cc1 (stereo unspecified),57.6
12,Cc1cn(CC(=O)Nc2cc(C(C)C)nn2C)cn1,-0.273
13,Cc1ccc(-c2nnc(CNC(=O)c3cccnc3)o2)cn1,30.4
14,Cc1cc(CCC(=O)O)nc(C2CCCN2c2ccnc(C)n2)n1 (stereo unspecified),50.8
15,CCc1nnc(C(C)N2CCN(CCC(=O)NC3CC3)CC2)o1 (stereo unspecified),33.1
16,CN(Cc1csc(-c2ccccc2)n1)C(=O)CCNS(C)(=O)=O,-47.9
17,O=C(c1ccsc1)N1CCOC2(CCN(Cc3cccnc3)CC2)C1,-9.67
18,CC(C)c1noc(-c2ccc(NCCCC3CCOC3)nc2)n1 (stereo unspecified),43.9
19,O=C(c1ccoc1)N(Cc1ccccn1)C1CC1,-0.87
20,CCOCCN1CCN(Cc2nnc(C3CC3)o2)CC1C (stereo unspecified),74.2
21,Cn1cc(CN2CCCC23CCN(C(=O)c2ccsc2)CC3)cn1,-16.1
22,Cc1nccn1-c1cc(CNC(=O)CCS(=O)(=O)C2CCCC2)ccn1,5.9
23,Cc1ncnc2c1CCN(Cc1ccccn1)CC2,-64.8
24,Cc1ncc2c(n1)CN(c1ncnc3[nH]ccc13)CC2,17.8
25,O=C(NCc1cn2c(n1)SCC2)c1cn(CCN2CCCCC2)nn1,21
26,OC(CN1CCN(Cc2cc(F)cc(F)c2)CC1)C1CC1 (stereo unspecified),5.85

row,SMILES,INHIBITION [%]
1,CN(C)S(=O)(=O)c1ccc(=O)n(CC2CCCO2)c1 (stereo unspecified),-28.9
2,CC(C)(C)C(=O)N1C[C@H](c2ccsc2)[C@H]2CN(C3CCCC3)CC[C@H]21,34.1
3,COCCN1CCC2(CC1)CC(N1CCOCC1)c1cc(C)ccc12 (stereo unspecified),87.4
4,CC(C)Oc1cccc(F)c1C(C(=O)O)N1CCCC1 (stereo unspecified),-41.4
5,CS(=O)(=O)N1CCC2(CC1)CC(Oc1ccccn1)CO2 (stereo unspecified),10.7
6,Cc1nc(N(C)C)nc(C)c1NC(=O)c1ccco1,-2.74
7,CCc1cnc(N)nc1NC(C)c1ccc(C)c(C)c1 (stereo unspecified),88.2
8,CCC(=O)N1CCN(c2ncnc3c(C)nn(C)c23)CC1,50.7
9,O=S(=O)(CCNC1CCc2ncnn2C1)c1ccccc1 (stereo unspecified),20.6
10,CN(C)C(=O)c1cccnc1SCc1ccccc1C#N,1.61
11,CC(C)Cn1cc2nc(N3CCCC3)[nH]cc-2c1=O,47.4
12,COc1ccc(Cl)cc1NCc1cc(C)on1,11.783
13,CSCC(=O)N1C[C@@H]2CC[C@H]1CN(Cc1ccccc1)C2,-79.7
14,CCN1CCOCC12CCN(C(=O)c1ccsc1)CC2,42.1
15,CC(C)n1cnnc1CN(C)C(=O)c1ccc[nH]1,-5.19
16,CCN(CC)C(=O)CS(=O)(=O)c1cc(OC)c(OC)cc1C,-48.3
17,CCOC(=O)CC(c1ccc(OC)cc1)c1c(O)n[nH]c1C (stereo unspecified),-14.9
18,Cc1c[nH]nc1C1CCCN(c2cnccn2)C1 (stereo unspecified),4.73
19,CN(C)C1COC2(CCN(Cc3ccc4c(c3)OCO4)CC2)C1 (stereo unspecified),-50.4
20,O=C(C1CN(CC2CCOCC2)CC12CCOCC2)N1CCCC1 (stereo unspecified),29.8
21,CNCc1n[nH]c(=O)n1CC1CCCCC1,23.9
22,CN(c1ncnc2sccc12)C1CCCN(c2cccnn2)C1 (stereo unspecified),7.18
23,Cn1cc(CNC2CCC(O)CC2)c(-c2cc3ccccc3o2)n1 (stereo unspecified),72.1
24,CNC(=O)c1csc(-c2cccnc2)n1,-17.2
25,O=C(c1ccc(-c2ccc(O)nc2)s1)N1CCSCC1,3.295
26,Cc1ccc(C)c(-n2nnnc2SCN2CCCCC2=O)c1,13.7

row,SMILES,INHIBITION [%]
1,CC1=CC[C@@H]2CN(C(=O)c3ccc(-c4nc[nH]n4)cc3)C[C@@H]2C1,40.7
2,c1coc(-c2noc(CN3CCc4cncnc4C3)n2)c1,26.43
3,Cc1ccccc1OCCCNC(=O)C1(C)CC(=O)N2C=CC=CC2=N1 (stereo unspecified),9.63
4,O=C(NCC1CCCCC1)N1C[C@@H]2C[C@@H]1CN2,9.97
5,Cc1cccnc1CCNC(=O)CC1C(=O)NCCN1CCC(C)C (stereo unspecified),-23
6,CC(C)C1CN(c2cccc(C#N)n2)CCCN1Cc1ccc(F)cc1 (stereo unspecified),68.5
7,NC(=O)C1CN(c2ccc(Br)cn2)CCO1 (stereo unspecified),69.7
8,Cc1ccnc(NC(=O)c2ccc(F)c(S(=O)(=O)NC3CC3)c2)c1,-25.4
9,Cc1cnc(CNCc2cn(CCN3CCSCC3)nc2C)cn1,4.68
10,Cc1cc(C(=O)N2CCNC(c3ccccc3)C2)c2ccc(F)cc2n1 (stereo unspecified),36.9
11,Fc1ccc(Oc2nccnc2C2CCN(C3CCOCC3)CC2)cc1,38.7
12,N#CC1COCCN1C(=O)c1ccc2[nH]cnc2c1 (stereo unspecified),-13.9
13,Cc1cc(NS(=O)(=O)c2ccc(C(=O)O)cc2F)ccc1F,-2.33
14,O=C(CC1CC1)N1C[C@@H]2CCN(c3cccnc3)C[C@@H]2C1,19.8
15,CNc1cc(C(=O)N2CCOC(C(=O)NC3CCCC3)C2)ccn1 (stereo unspecified),-23.4
16,COC(=O)C1=NOC(Cc2cc(OC)c3c(c2)OCO3)C1 (stereo unspecified),10.7
17,CN(Cc1nc2ccsc2c(=O)[nH]1)C[C@@H]1CCCN2CCCC[C@H]12,68.4
18,CCCC1CCCN(C(=O)Nc2cccnc2OC)CC1 (stereo unspecified),81.6
19,N#CC(NC(=O)CCCOc1cccnc1)c1ccc(F)cc1F (stereo unspecified),66.9
20,OC1(CNCCCN2CCCc3ccccc32)CNCCOC1 (stereo unspecified),45.9
21,O=C(CCc1cccs1)N1CCCC(N2CCNC2=O)C1 (stereo unspecified),11.6
22,CCn1ncnc1C1CC(=O)NCc2nc(N3CCCC3)sc21 (stereo unspecified),-32.5
23,CN(Cc1cccc(-n2cccn2)c1)C(=O)c1cccc(N(C)C)c1,22.1
24,Cn1cc(CN2C[C@@H]3COC[C@H](C(=O)Nc4cccnc4)[C@@H]3C2)cn1,0.542
25,Cc1nc2c(C#N)cnn2c(C)c1CCC(=O)N(C)C(C)C(C)C (stereo unspecified),62.8
26,O=C1C(NCc2ccc3c(c2)CCO3)CCN1Cc1ccccc1 (stereo unspecified),6.88

row,SMILES,INHIBITION [%]
1,CC(C)COc1cncc(N2CCCN(c3ncccn3)CC2)n1,50.4
2,CCN(CC)C1CCN(c2ncnc3c2CCN(C(=O)C2CC2)C3)C1 (stereo unspecified),64.5
3,COc1cc(N2C[C@@H]3COC[C@]3(COCc3ccncc3)C2)ncn1,34.6
4,Cn1cc(CN2C[C@@H](NC(=O)c3cscn3)[C@H]3OCCC[C@H]32)cn1,-4.88
5,CNC(=O)C1CNCCN1C(=O)c1ccc(C(F)(F)F)nc1C (stereo unspecified),-15.3
6,COCCNC(=O)C(C)n1nc(-c2ccco2)cc(N)c1=O (stereo unspecified),42.6
7,Cc1cc(C)n(CC(=O)N2CCCC(c3cc4cccnc4[nH]3)C2)n1 (stereo unspecified),30.4
8,CCCC(=O)N1CCC(Nc2nc(O)cc(-c3ccsc3)n2)CC1,10.7
9,CCn1cncc1-c1nc2c([nH]1)CC(C)(C)CNC2=O,-23.2
10,CC(C)(C)C(O)CN1CCN(C(=O)c2cccc3[nH]ncc23)CC1 (stereo unspecified),69.8
11,Cc1cc(CN2CCCC2)cc(Oc2nc(C)cnc2C)c1,89.4
12,NC(=O)C1CCCN1Cc1cccc(NC(=O)c2ccsc2)c1 (stereo unspecified),-18.4
13,Cc1ncccc1Oc1ncnc(N2CCC(O)(CO)CC2)c1C,-6.03
14,CCn1cc(S(=O)(=O)N2CCC(C3CCCCN(C)C3=O)CC2)c(C)n1 (stereo unspecified),37.1
15,Cc1cc(C(=O)N2CCO[C@H]3[C@H](Oc4ccccn4)CC[C@@H]32)c(C)[nH]1,32.1
16,CCOc1ccccc1C(=O)Nc1cccc(C[S+](C)[O-])c1C (stereo unspecified),16.645
17,CC(C)Cc1cc(C(=O)NCCc2nnc(N)s2)n(C)n1,-24.7
18,CCc1nc(C2CCCN2Cc2cnc(C)cn2)no1 (stereo unspecified),-4.94
19,CCn1cc(CNC2CCN(c3cccc(C)c3C)CC2)cn1,-12.1
20,c1cncc(-c2noc(CNCC3CCCN3c3cccnn3)n2)c1 (stereo unspecified),-7.81
21,Cn1cc(CNC2CC3(CCN(S(C)(=O)=O)CC3)c3ccccc32)cn1 (stereo unspecified),44.8
22,Cc1cnc(CCNC(=O)C2CCN(S(=O)(=O)c3ccc(F)cc3)C2)s1 (stereo unspecified),-21.8
23,Cc1nonc1C1CCCN1C(=O)c1cn2ccsc2n1 (stereo unspecified),-16.6
